# Assay outcomes as filed in PubChem BioAssay.
# Hits are enriched below; roughly 4.8% of the tested compounds scored in any of these assays.
# hgDAF-12 ag = hgDAF-12 agonism, primary luciferase screen. HEK293 GAL4-hgDAF12 UAS-luciferase reporter, agonist luminescence; normalized to butyrate control. activation, % at 6.8 µM. 370,000 tested, 1.8% active;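 active means activation above a cutoff set at the mean of all screened compounds plus 3 SD, cut at about 10% in these data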;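 further: 0% = DMSO wells and 100% = sodium butyrate wells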
# SMARCA2 activ = increases SMARCA2 function in MMTV reporter cells; activation, % at 9.1 µM; 370,000 tested, 1% active; MG213 cells, MMTV-luciferase reporter, dexamethasone, overnight; in the data active means activation above about 7.8%;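 further: 0% = vehicle wells and 100% = reference activator wells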
# DAX1 inh-1 = DAX1 (NR0B1) inhibition, primary screen; HEK293T StAR-luciferase reporter, SF-1/DAX-1 repression relief; AID 652010; inhibition, % at 6.8 µM; 370,000 tested, 1.1% active;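 active means inhibition above the mean over all tested compounds plus 3 SD, cut at about 3.6% in these data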;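 further: 0% = DAX-1 cells with DMSO and 100% = cells lacking DAX-1 with DMSO; higher inhibition means more luminescence from relief of DAX-1 repression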
# hcDAF-12 act = H. contortus DAF-12 activation, primary screen | HEK293 hcDAF-12 lit1-tk-luc reporter, luminescence; 0% DMSO, 100% Δ7-dafachronic acid | activation, % at 6.8 µM | 370,000 tested, 1.4% active | AID 652067;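 active means activation above the mean of all tested compounds plus 3 SD, cut at about 5.5% in these data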;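 further: 100% = response to 3 µM Δ7-dafachronic acid high control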
# ssDAF-12 act = activates DAF-12 receptor from parasite S. stercoralis; activation, % at 6.8 µM; AID 652126; HEK293 ssDAF-12/GRIP1 lit1-tk-luc reporter, luminescence; % of 3 µM dafachronic acid response; 370,000 tested, 1% active;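 active means activation above the mean over all tested compounds plus 3 SD, cut at about 0.9% in these data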;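 further: 0% = DMSO-only wells and 100% = 3 µM delta7-dafachronic acid wells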
# DAX1 inh-2 = inhibits human nuclear receptor DAX1; HEK293 Gal4-DAX1 luciferase reporter, luminescence; inhibition, % at 6.75 µM; 340,000 tested, 0.99% active; P51843; AID 504766;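 active means inhibition above the mean over all tested compounds plus 3 SD, cut at about 4.2% in these data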;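 further: 0% = DAX1-transfected cells with DMSO and 100% = empty-vector control cells with DMSO; inhibition shows as a rise in luminescence from relieved DAX1 repression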
# Target sequence (P51843 207-470 limits assumed): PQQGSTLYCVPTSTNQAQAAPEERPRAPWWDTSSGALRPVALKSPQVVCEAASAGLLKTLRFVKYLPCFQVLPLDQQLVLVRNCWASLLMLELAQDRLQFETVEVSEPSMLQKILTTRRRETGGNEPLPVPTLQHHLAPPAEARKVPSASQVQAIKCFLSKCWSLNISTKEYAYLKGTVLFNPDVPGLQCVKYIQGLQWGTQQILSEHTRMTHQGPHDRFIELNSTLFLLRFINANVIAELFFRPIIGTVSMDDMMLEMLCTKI
# Starred values were filed as active, the others as inactive; x = not tested or not shown.
SMILES,hgDAF-12 ag,SMARCA2 activ,DAX1 inh-1,hcDAF-12 act,ssDAF-12 act,DAX1 inh-2
CCn1ccc(C(=O)Nc2ccccc2SC)n1,11.3*,3.4,0.9,1.3,-0.9,0.0
CC(O)(c1ccccc1)c1nc(-c2cccc(C(F)(F)F)c2)cs1 (centres undefined),-1.8,-2.2,-2.2,0.5,-0.9,x
O=C(Nc1ccc(Oc2ccc3ccccc3c2)cc1)c1ccco1,-2.6,-5.8,-1.4,-1.6,-1.4,-1.8
COc1ccc(NC2=Nc3cccc4cccc2c34)cc1OC,-0.6,-0.8,-1.2,-3.0,-1.4,-1.1
Cc1ccc(C(=O)OCC(=O)NCCN2C(=O)CSC2=O)cc1[N+](=O)[O-],-0.3,0.9,-1.2,-0.5,-1.0,-0.8
Cc1ccc(C(=O)Nc2nc3ccc(S(C)(=O)=O)cc3s2)s1,7.2,3.5,1.5,3.9,-0.3,0.7
C#Cc1cccc(NC(=O)c2ccc(Cl)cc2Cl)c1,12.3*,1.0,1.7,3.5,-0.1,2.2
O=C(NCCNCc1cccc(Cl)c1)c1ccco1,1.3,-0.5,2.3,-0.5,1.1*,0.5
COc1ccc(NC(=O)C=C(C)C)cc1Cl,10.0,4.8,4.2*,3.1,-0.6,0.6
COc1ccc(OC)c2sc(N(CCN(C)C)C(=O)c3cc(Cl)sc3Cl)nc12,-1.6,-3.5,1.1,0.5,-0.2,0.4
OC(c1ccc(F)cc1)c1nc(/C=C/c2ccccc2)cs1 (centres undefined),7.2,0.6,3.4,2.7,-0.8,x
Cc1ccc(/C=N\NC(=O)COc2ccc(C)cc2[N+](=O)[O-])cc1,1.1,-5.2,0.3,0.0,-1.4,7.0*
S=C(NN=Cc1ccccn1)N(Cc1ccccn1)Cc1ccccn1,4.6,-0.3,0.8,2.7,1.0*,-4.0
O=C(COC(=O)c1ccccc1O)Nc1cccc(S(=O)(=O)N2CCCC2)c1,1.2,-3.5,0.4,0.3,-1.6,0.1
COc1cc2nc(/C=C/c3ccc(N(C)C)cc3)sc2cc1SC,4.7,0.5,0.2,1.9,-0.4,-0.9
CC(C)S(=O)(=O)C1=NSC2=NC(=O)/C(=C\c3ccc(OC(=O)c4ccco4)cc3)C(=N)N21,-1.8,0.3,0.0,-2.1,-0.8,0.9
CC(/C=N/NC(=O)CSc1nc2ccccc2n1C)=C\c1ccco1,-0.5,-1.4,-0.1,6.0*,-0.5,0.7
O=c1n(Cc2ccccc2)nc2n1-c1ccccc1SC2,1.2,-0.7,1.3,1.2,-1.5,0.8
N/C(=N\OC(=O)COc1ccccc1)c1ccncc1,4.4,0.8,0.0,-1.2,-0.7,5.3*
COc1cc(/C=C2\SC(=S)N(CCC(=O)N3CCCCC3)C2=O)cc(OC)c1OC,-0.6,-1.9,0.0,-1.2,-0.9,-0.4
CC(=O)c1cccc(NC(=O)C2CCCC2)c1,-0.1,-1.3,0.3,-0.8,-0.9,0.2
Cc1cc(C)nc(NC(=O)CSc2nn(-c3ccccc3)c(=S)s2)n1,0.2,-3.8,0.8,-1.0,-1.1,9.1*
CC1(C(=O)NCc2ccccc2Br)CCN1C(=O)C1(c2ccc(Cl)cc2)CC1 (centres undefined),-0.5,-1.5,-1.0,-2.2,-2.0,x
O=C(COC(=O)C12CC3CC(CC(Cl)(C3)C1)C2)Nc1ccccc1,-3.0,-1.2,0.3,-0.2,-0.8,-0.2
Cc1ccc(NC(=O)CSc2ccccc2NC(=O)c2ccccc2)cc1Cl,8.0,0.1,0.4,5.6*,0.2,-0.1
SMILES,hgDAF-12 ag,SMARCA2 activ,DAX1 inh-1,hcDAF-12 act,ssDAF-12 act,DAX1 inh-2
NC(=O)C12C(=O)NC(=O)C1(C(=O)O)C21CCCC1 (centres undefined),-0.8,-1.6,0.2,0.2,-1.2,3.0
COCc1nnc(NC(C)=O)s1,2.1,2.6,0.1,1.7,-0.5,5.5*
O=C(COC(=O)C1CCN(/C=C/C(=O)C(F)(F)F)CC1)Nc1cccc(F)c1,0.0,-0.8,0.2,6.0*,-0.3,0.9
O=C(Nc1ccccn1)N1CCOCC1,2.9,-1.5,0.1,1.0,-1.2,1.5
COc1ccccc1C(=O)Nc1cc2ccccc2oc1=O,x,x,x,x,x,1.0
O=C(NNC(=O)C1CC=CCC1)c1cccc(Br)c1 (centres undefined),2.0,-1.9,0.4,1.0,-1.7,4.6*
